# Laboratory results from article PMC12864922, “TDP-43 directly inhibits mRNA accumulation in neurites through modulation of mRNA stability”.
# Over roughly 9,900 sequences, “r (bound/input frequency ratio)” has its median near 0.7; the highest 2% begin near 6.5. The sample as a whole holds a higher share of the highest values than the screen did.
# B1: ENSMUSG00000031028.612|Tub|38:42 (ssRNA)
# RNA: GGGAGUUCUACAGUCCGACGAUCGCUUCGAUAUCCGCAUGCUAUGAGCAGCUAGAGCAUUUGAGCAACCCAUGUAAUCUUACACAUUCCCUCCCUGUAAGAAGGCCUGUCAGAGCUUGCUGUAGGAGUUAGGGUAAAUGAAAGUUAGUCCUGGCUCUCAUCACCACCUUUCCUAGCUCAUCACUGUGCCUUCUUUCUUCCCUAAGAAAGACAAUGCACCCCUCUCUUCUGUUCUCCUGCCCCUUCGCCCCCACUGAGGUCCAGGUAGAGCAGAUGAGGCUGAAAUGUAGAGUGUUCUAUAGAGCUCUUGCGGUCGCACUAGUGUGGAAUUCUCGGGUGUCAAGG
# B2: ENSMUSG00000043670.77|Diras1|85:90 (ssRNA)
# RNA: GGGAGUUCUACAGUCCGACGAUCGCUUCGAUAUCCGCAUGCUAGGAUCUGAAAACAGGGACCUGGCUAAGGAACUGCUCAUCCCAGUCAGGCCCAGAGAGGUUACCUUGCCUCUCCAUCUCUGUCCCACACACCCCAGCCAUGCCCACUGUCCCUGUCCCUCACAUUCUAUCACUGUGACCUCUGGGGAGUGCCCAUUGACCUCAUCUUCCUUCACUAAUAUCUUAUUUCUUUCACCUGAUCCUGUCCUUUCCCCGUGACCUCUGACCUGUGGCCUUCCCUGGGUCCAGAACACCCCUGUCCUCUCUUGCGGUCGCACUAGUGUGGAAUUCUCGGGUGUCAAGG
# B3: ENSMUSG00000090935.47|Synj2bp (ssRNA)
# RNA: GGGAGUUCUACAGUCCGACGAUCGCUUCGAUAUCCGCAUGCUAGCGGGAUGUGCUGUGUCCCUGAGAGUACAGCACAGGGUAGGUAUUACCUGCACCUGGAUAUGGGACAGUAGGCUUUUACACUGUUCUUGUGAAUAGGUUUGUAAGCUUCAAAGUCUGCUUUACUUUAUCUUCUGUUAUGAUUGCCUUUGUCAGCAUAGGCAGGAGUCCUUUAGGAUUUCUGCCUAUCAGUAAAAGAAGUAUGUAACCCAAGUUCUACCUUCAGUGGAUUAAAGUUUCAUUAAGUGAAAAUGGAAAGAAAGCUCUUGCGGUCGCACUAGUGUGGAAUUCUCGGGUGUCAAGG
# B4: ENSMUSG00000058297.314|Spock2 (ssRNA)
# RNA: GGGAGUUCUACAGUCCGACGAUCGCUUCGAUAUCCGCAUGCUAGCUGAGGCUUCCAGGACAAAGCCCCAGUCUGGCUCUCCCCCAGCCUCUCAGGGGCACUGGCUGGUCACAUCCACUGAGUAUUGAUCGGUUGGACUUUAGGGAAGAGCCUCCUCCUUCCCAUUCCUUUCUGCCACCCUGGAAUGGCCACCUUAAUCGUCAUCUCCUCGGGGGGAAUACGGAAAUGUCACCAAGCUCCAUAAAGUGCUUCUCAUUCCACGACACAGUUCUGACUCUCCGGGUGACUGUCACCUGCUCCCAUCCUCUUGCGGUCGCACUAGUGUGGAAUUCUCGGGUGUCAAGG
# B5: ENSMUSG00000031028.648|Tub (ssRNA)
# RNA: GGGAGUUCUACAGUCCGACGAUCGCUUCGAUAUCCGCAUGCUACCAGGUAGAGCAGAUGAGGCUGAAAUGUAGAGUGUUCUAUAGAGCAUCUCAGUAGCAUAGAAGGAGAAGCCCAGCUCCAACCUCCUGGACCCCAUACUGGUGACCAGCUUGGUGAGGACAGGCAAAAUUUCUCUAGCUGAGAGCACACUUAGCCAGUUUUCACGCCUAGAACAUAUAUGUCGAUUUGCACAUGAUUGUCUUUUCCUAUUUUGGAGUGGUCAGACAUUUUAUUUUUGUUCAAAAUUAUCUGGAGUUUUAGACUCUUGCGGUCGCACUAGUGUGGAAUUCUCGGGUGUCAAGG
# B6: ENSMUSG00000032194.138|Kank2 (ssRNA)
# RNA: GGGAGUUCUACAGUCCGACGAUCGCUUCGAUAUCCGCAUGCUAUGACUUGGAAAUGACCAACUUACAAGAAGUUAUGCUGACCUCCCUGUUCCCCACGGGGAGUGCUUGGCAGAGGAGACUACUUCUAGAAAUACUUUCAGACCUACAGACAAAAAAGAAAAAAGGCCAUUCCGGAGUGACUCCCAGCAUCACAGCCCAGAACCUCCUCCUCAAAGGAGAGUAAACAGAGACUGUGAUACUGACCAAGUACAGGCGCUCGCUAUGAAGCCCAUAUGUUCCUGAUUAAGAGCUGGCUGGCCUCACUCUUGCGGUCGCACUAGUGUGGAAUUCUCGGGUGUCAAGG
# B7: ENSMUSG00000061578.1543|Ksr2 (ssRNA)
# RNA: GGGAGUUCUACAGUCCGACGAUCGCUUCGAUAUCCGCAUGCUACACUAUGUAUAUUUGUAUAGAUCAUUUAUAAAGUUUUCUACACUUCUCAAAAAAAAAAAUAUUUCUAACCUUGGCUGUUGGACAGUCUGUGAGCCUGUGAGCCGGCAAGCCUGUUGUUUCUUGUGUUUAGUGCAAUGUUAGUGAGAAUCCAGUGUCUGAGUUAUUAAUGCCAAUAAAGAAUUUGAGAAUUACUGCAUCCGCUGCUGUCACUCCAGGUCAGAACUCUGCUGUUGUCUGUUGGAUGGAAGGAAGCUCCAGAGCUCUUGCGGUCGCACUAGUGUGGAAUUCUCGGGUGUCAAGG
# B8: ENSMUSG00000058297.241|Spock2 (ssRNA)
# RNA: GGGAGUUCUACAGUCCGACGAUCGCUUCGAUAUCCGCAUGCUAUAUCAGAGGGGACCACACUGAGCAGCUAGGCCCUGAUGCCAUGCCUCAGCACGCCCUCAGACCUCCAGGCCGGGUGGAAGGGGCUUUUACCCAGAUGUCCUGUGGGGUUUUGUGUGUCUAUUGCUCCCCACUUCCCCCUCUCAAAGGAAAUUUCCUUGAUAUAUUUGAUGAAGAAUUCCUUACCUGGGCCUCUGAUACCCUUUGGUACGCGUACGUGUGUGUGGCGCGUAUACGUGUGUGUGUGUGUGUGUGUGUGUGUGCUCUUGCGGUCGCACUAGUGUGGAAUUCUCGGGUGUCAAGG
# B9: ENSMUSG00000058297.242|Spock2|105:111;209:217;228:260 (ssRNA)
# RNA: GGGAGUUCUACAGUCCGACGAUCGCUUCGAUAUCCGCAUGCUAAGGGGACCACACUGAGCAGCUAGGCCCUGAUGCCAUGCCUCAGCACGCCCUCAGACCUCCAGGCCGGGUGGAAGGGGCUUUUACCCAGAUGUCCUGUGGGGUUUACACACACUAUUGCUCCCCACUUCCCCCUCUCAAAGGAAAUUUCCUUGAUAUAUUUGAUGAAGAAUUCCUUACCUGGGCCUCUGAUACCCUUUGGUACGCGUACCACACACACGCGCGUAUACCACACACACACACACACACACACACACACACACCUCUUGCGGUCGCACUAGUGUGGAAUUCUCGGGUGUCAAGG
# B10: ENSMUSG00000058297.246|Spock2 (ssRNA)
# RNA: GGGAGUUCUACAGUCCGACGAUCGCUUCGAUAUCCGCAUGCUACCCUGAUGCCAUGCCUCAGCACGCCCUCAGACCUCCAGGCCGGGUGGAAGGGGCUUUUACCCAGAUGUCCUGUGGGGUUUUGUGUGUCUAUUGCUCCCCACUUCCCCCUCUCAAAGGAAAUUUCCUUGAUAUAUUUGAUGAAGAAUUCCUUACCUGGGCCUCUGAUACCCUUUGGUACGCGUACGUGUGUGUGGCGCGUAUACGUGUGUGUGUGUGUGUGUGUGUGUGUGUGUGUGUGUGUGUGUGAGAGAGAGAGAGAGCUCUUGCGGUCGCACUAGUGUGGAAUUCUCGGGUGUCAAGG
# B11: ENSMUSG00000058297.239|Spock2 (ssRNA)
# RNA: GGGAGUUCUACAGUCCGACGAUCGCUUCGAUAUCCGCAUGCUAGAACGGUGUAUCUAUCAGAGGGGACCACACUGAGCAGCUAGGCCCUGAUGCCAUGCCUCAGCACGCCCUCAGACCUCCAGGCCGGGUGGAAGGGGCUUUUACCCAGAUGUCCUGUGGGGUUUUGUGUGUCUAUUGCUCCCCACUUCCCCCUCUCAAAGGAAAUUUCCUUGAUAUAUUUGAUGAAGAAUUCCUUACCUGGGCCUCUGAUACCCUUUGGUACGCGUACGUGUGUGUGGCGCGUAUACGUGUGUGUGUGUGUGCUCUUGCGGUCGCACUAGUGUGGAAUUCUCGGGUGUCAAGG
# B12: ENSMUSG00000058297.245|Spock2 (ssRNA)
# RNA: GGGAGUUCUACAGUCCGACGAUCGCUUCGAUAUCCGCAUGCUAGCUAGGCCCUGAUGCCAUGCCUCAGCACGCCCUCAGACCUCCAGGCCGGGUGGAAGGGGCUUUUACCCAGAUGUCCUGUGGGGUUUUGUGUGUCUAUUGCUCCCCACUUCCCCCUCUCAAAGGAAAUUUCCUUGAUAUAUUUGAUGAAGAAUUCCUUACCUGGGCCUCUGAUACCCUUUGGUACGCGUACGUGUGUGUGGCGCGUAUACGUGUGUGUGUGUGUGUGUGUGUGUGUGUGUGUGUGUGUGUGUGAGAGAGAGCUCUUGCGGUCGCACUAGUGUGGAAUUCUCGGGUGUCAAGG
# B13: ENSMUSG00000058297.240|Spock2 (ssRNA)
# RNA: GGGAGUUCUACAGUCCGACGAUCGCUUCGAUAUCCGCAUGCUAUGUAUCUAUCAGAGGGGACCACACUGAGCAGCUAGGCCCUGAUGCCAUGCCUCAGCACGCCCUCAGACCUCCAGGCCGGGUGGAAGGGGCUUUUACCCAGAUGUCCUGUGGGGUUUUGUGUGUCUAUUGCUCCCCACUUCCCCCUCUCAAAGGAAAUUUCCUUGAUAUAUUUGAUGAAGAAUUCCUUACCUGGGCCUCUGAUACCCUUUGGUACGCGUACGUGUGUGUGGCGCGUAUACGUGUGUGUGUGUGUGUGUGUGCUCUUGCGGUCGCACUAGUGUGGAAUUCUCGGGUGUCAAGG
# B14: ENSMUSG00000058297.243|Spock2 (ssRNA)
# RNA: GGGAGUUCUACAGUCCGACGAUCGCUUCGAUAUCCGCAUGCUACCACACUGAGCAGCUAGGCCCUGAUGCCAUGCCUCAGCACGCCCUCAGACCUCCAGGCCGGGUGGAAGGGGCUUUUACCCAGAUGUCCUGUGGGGUUUUGUGUGUCUAUUGCUCCCCACUUCCCCCUCUCAAAGGAAAUUUCCUUGAUAUAUUUGAUGAAGAAUUCCUUACCUGGGCCUCUGAUACCCUUUGGUACGCGUACGUGUGUGUGGCGCGUAUACGUGUGUGUGUGUGUGUGUGUGUGUGUGUGUGUGUGUGUGCUCUUGCGGUCGCACUAGUGUGGAAUUCUCGGGUGUCAAGG
# B15: ENSMUSG00000058297.244|Spock2 (ssRNA)
# RNA: GGGAGUUCUACAGUCCGACGAUCGCUUCGAUAUCCGCAUGCUAUGAGCAGCUAGGCCCUGAUGCCAUGCCUCAGCACGCCCUCAGACCUCCAGGCCGGGUGGAAGGGGCUUUUACCCAGAUGUCCUGUGGGGUUUUGUGUGUCUAUUGCUCCCCACUUCCCCCUCUCAAAGGAAAUUUCCUUGAUAUAUUUGAUGAAGAAUUCCUUACCUGGGCCUCUGAUACCCUUUGGUACGCGUACGUGUGUGUGGCGCGUAUACGUGUGUGUGUGUGUGUGUGUGUGUGUGUGUGUGUGUGUGUGUGAGCUCUUGCGGUCGCACUAGUGUGGAAUUCUCGGGUGUCAAGG
# B16: ENSMUSG00000058297.242|Spock2 (ssRNA)
# RNA: GGGAGUUCUACAGUCCGACGAUCGCUUCGAUAUCCGCAUGCUAAGGGGACCACACUGAGCAGCUAGGCCCUGAUGCCAUGCCUCAGCACGCCCUCAGACCUCCAGGCCGGGUGGAAGGGGCUUUUACCCAGAUGUCCUGUGGGGUUUUGUGUGUCUAUUGCUCCCCACUUCCCCCUCUCAAAGGAAAUUUCCUUGAUAUAUUUGAUGAAGAAUUCCUUACCUGGGCCUCUGAUACCCUUUGGUACGCGUACGUGUGUGUGGCGCGUAUACGUGUGUGUGUGUGUGUGUGUGUGUGUGUGUGUGCUCUUGCGGUCGCACUAGUGUGGAAUUCUCGGGUGUCAAGG
# Molecular target: TDP-43 (Homo sapiens, UniProt Q13148 1-414)
# Sequence (Q13148 whole entry): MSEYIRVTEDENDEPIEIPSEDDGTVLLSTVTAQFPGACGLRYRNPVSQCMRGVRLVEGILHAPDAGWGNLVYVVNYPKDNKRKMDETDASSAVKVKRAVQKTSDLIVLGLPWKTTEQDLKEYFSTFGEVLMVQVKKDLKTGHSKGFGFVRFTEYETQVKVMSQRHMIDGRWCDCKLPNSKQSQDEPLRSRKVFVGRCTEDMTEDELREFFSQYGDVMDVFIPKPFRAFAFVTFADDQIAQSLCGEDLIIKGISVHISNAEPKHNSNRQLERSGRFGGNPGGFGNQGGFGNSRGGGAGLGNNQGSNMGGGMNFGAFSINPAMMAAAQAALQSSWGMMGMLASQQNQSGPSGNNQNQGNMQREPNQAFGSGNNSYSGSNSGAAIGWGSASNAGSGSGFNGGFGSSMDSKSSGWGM
# Assay: RNA Bind-n-Seq with designed 260-mer pool; 25 mM Tris-HCl, 150 mM KCl, 3 mM MgCl2, BSA (printed 500 mg/mL), 20 units/mL SUPERase IN; pH not stated; 500 nM RNA pool, 1 h, 4 C; TDP-43 5, 50, 500 nM; high values mean tight binding
# Conditions: protein: recombinant; tags: SBP (GST cleaved off with PreScission; pGEX-GST-SBP)
# In short: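 Recombinant SBP-tagged TDP-43 at 5, 50 or 500 nM was captured on streptavidin beads, then incubated 1 h at 4 °C with 500 nM of an in vitro-transcribed 260-nt 3′ UTR oligo pool in 25 mM Tris-HCl, 150 mM KCl, 3 mM MgCl2, BSA and SUPERase IN. Bound RNA was washed, eluted with biotin, reverse transcribed, PCR-amplified and sequenced. Binding is R, each oligo's mapped-read-normalized abundance in the bound sample divided by its abundance in input. Duplicates used two independent protein batches.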
row,Binder,binding signal
1,B1,1.48 R (bound/input frequency ratio)
2,B2,2.44 R (bound/input frequency ratio)
3,B3,1.42 R (bound/input frequency ratio)
4,B4,1.1 R (bound/input frequency ratio)
5,B5,0.252 R (bound/input frequency ratio)
6,B6,0.253 R (bound/input frequency ratio)
7,B7,0.902 R (bound/input frequency ratio)
8,B8,6.46 R (bound/input frequency ratio)
9,B9,4.83 R (bound/input frequency ratio)
10,B10,2.94 R (bound/input frequency ratio)
11,B11,3.69 R (bound/input frequency ratio)
12,B12,9.24 R (bound/input frequency ratio)
13,B13,5.45 R (bound/input frequency ratio)
14,B14,6.55 R (bound/input frequency ratio)
15,B15,3.2 R (bound/input frequency ratio)
16,B16,6.94 R (bound/input frequency ratio)
